# Measured values published in PubChem BioAssay AID1159580 (chemical genetic matrix, 2015).
# In all, about 5,500 compounds went through this assay and about 2,000 (36%) were called active. Not shown: some 18% with an inconclusive outcome. The list shows a part of the results. Unmarked numbers belong to inactive results. No stated cut-off is given here; in the data, active means normalized growth mostly below about 0.91 (no sharp cut-off); inconclusive means no clear call, values can overlap the other calls; inactive means mostly above about 0.92.
# Assay: chemical genetic growth profiling, strain panel (AID 1159580);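 further: tested at 20 µM; growth read once vehicle control cultures reached saturation at 30 °C; 1 = growth at the plate median or of vehicle wells; lower values mean less growth of the strain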
# Conditions: S. cerevisiae deletion strains, growth OD
# [1] = locus YAR019C, strain CDC15, hits give low values
# [2] = locus YBL105C, strain PKC1, hits give low values
# [3] = locus YBR135W, strain CKS1, hits give low values
# [4] = locus YBR136W, strain MEC1, hits give low values
# [5] = locus YBR160W, strain CDC28, hits give low values
# [6] = locus YDL017W, strain CDC7, hits give low values
# [7] = locus YDL028C, strain MPS1, hits give low values
# [8] = locus YDL101C, strain DUN1, hits give low values
# [9] = locus YDL108W, strain KIN28, hits give low values
# [10] = locus YDL132W, strain cdc53, hits give low values
# [11] = locus YDL214C, strain PRR2, hits give low values
# [12] = locus YDR052C, strain DBF4, hits give low values
# [13] = locus YDR054C, strain cdc34, hits give low values
# [14] = locus YDR226W, strain ADK1, hits give low values
# [15] = locus YDR477W, strain SNF1, hits give low values
# [16] = locus YER123W, strain YCK3, hits give low values
# [17] = locus YER133W, strain GLC7, hits give low values
# [18] = locus YFL009W, strain cdc4, hits give low values
# [19] = locus YFL029C, strain CAK1, hits give low values
# [20] = locus YFR003C, strain YPI1, hits give low values
# [21] = locus YFR019W, strain FAB1, hits give low values
# [22] = locus YFR028C, strain CDC14, hits give low values
# [23] = locus YGR040W, strain KSS1, hits give low values
# [24] = locus YGR052W, strain FMP48, hits give low values
# [25] = locus YGR092W, strain DBF2, hits give low values
# [26] = locus YHR030C, strain SLT2, hits give low values
# [27] = locus YHR079C, strain IRE1, hits give low values
# [28] = locus YHR082C, strain KSP1, hits give low values
# [29] = locus YHR205W, strain SCH9, hits give low values
# [30] = locus YIL147C, strain SLN1, hits give low values
# [31] = locus YJL095W, strain BCK1, hits give low values
# [32] = locus YJL128C, strain PBS2, hits give low values
# [33] = locus YJL157C, strain FAR1, hits give low values
# [34] = locus YJR016C, strain ILV3, hits give low values
# [35] = locus YJR066W, strain TOR1 (second series), hits give low values
# [36] = locus YJR066W, strain TOR1, hits give low values
# [37] = locus YKL048C, strain ELM1, hits give low values
# [38] = locus YKL067W, strain YNK1, hits give low values
# [39] = locus YKL101W, strain HSL1, hits give low values
# [40] = locus YKL193C, strain SDS22, hits give low values
# [41] = locus YKL203C, strain TOR2, hits give low values
# [42] = locus YLR113W, strain HOG1, hits give low values
# [43] = locus YLR133W, strain CKI1, hits give low values
# [44] = locus YLR403W, strain SFP1, hits give low values
# [45] = locus YML070W, strain DAK1, hits give low values
# [46] = locus YMR001C, strain CDC5, hits give low values
# [47] = locus YMR205C, strain PFK2 (second series), hits give low values
# [48] = locus YMR277W, strain FCP1, hits give low values
# [49] = locus YNL006W, strain LST8, hits give low values
# [50] = locus YNL020C, strain ARK1, hits give low values
# [51] = locus YNL161W, strain CBK1, hits give low values
# [52] = locus YNL183C, strain NPR1, hits give low values
# [53] = locus YNL207W, strain RIO2, hits give low values
# [54] = locus YNL222W, strain SSU72, hits give low values
# [55] = locus YNL307C, strain MCK1 (second series), hits give low values
# [56] = locus YOL078W, strain AVO1, hits give low values
# [57] = locus YOL136C, strain PFK27, hits give low values
# [58] = locus YOR061W, strain CKA2, hits give low values
# [59] = locus YOR119C, strain RIO1, hits give low values
# [60] = locus YOR231W, strain MKK1, hits give low values
# [61] = locus YOR329C, strain SCD5, hits give low values
# [62] = locus YPL031C, strain PHO85, hits give low values
# [63] = locus YPL153C, strain RAD53, hits give low values
# [64] = locus YPL204W, strain HRR25, hits give low values
# [65] = locus YPL209C, strain IPL1, hits give low values
# [66] = locus YPL256C, strain CLN2, hits give low values
# [67] = locus YPR025C, strain CCL1, hits give low values
# [68] = locus YPR106W, strain ISR1, hits give low values
# [69] = locus YPR111W, strain DBF20, hits give low values
# [70] = strain NNK1, hits give low values
# [71] = strain TSCII, hits give low values
structure (smiles),measurement,setting,value
Clc1ccc(-c2noc(CSC3=NCCN3)n2)cc1,normalized growth,[1],0.987
same,normalized growth,[2],0.987
same,normalized growth,[3],0.98
same,normalized growth,[4],0.981
same,normalized growth,[5],0.984
same,normalized growth,[6],0.986
same,normalized growth,[7],0.979
same,normalized growth,[8],0.989
same,normalized growth,[9],0.979
same,normalized growth,[10],0.98
same,normalized growth,[11],0.923
same,normalized growth,[12],0.981
same,normalized growth,[13],0.96
same,normalized growth,[14],0.975
same,normalized growth,[15],0.938
same,normalized growth,[16],0.904
same,normalized growth,[17],0.935
same,normalized growth,[18],0.978
same,normalized growth,[19],0.987
same,normalized growth,[20],0.974
same,normalized growth,[21],0.948
same,normalized growth,[22],0.971
same,normalized growth,[23],0.926
same,normalized growth,[24],0.964
same,normalized growth,[25],0.955
same,normalized growth,[26],0.93
same,normalized growth,[27],0.968
same,normalized growth,[28],1.02
same,normalized growth,[29],0.962
same,normalized growth,[30],0.969
same,normalized growth,[31],0.949
same,normalized growth,[32],0.912
same,normalized growth,[33],0.925
same,normalized growth,[34],0.974
same,normalized growth,[35],0.912
same,normalized growth,[36],1.08
same,normalized growth,[37],0.96
same,normalized growth,[38],0.933
same,normalized growth,[39],0.939
same,normalized growth,[40],0.976
same,normalized growth,[41],1.01
same,normalized growth,[42],0.839 (active)
same,normalized growth,[43],0.959
same,normalized growth,[44],0.982
same,normalized growth,[45],0.912
same,normalized growth,[46],0.987
same,normalized growth,[47],0.938
same,normalized growth,[48],0.975
same,normalized growth,[49],0.985
same,normalized growth,[50],0.962
same,normalized growth,[51],0.965
same,normalized growth,[52],1.05
same,normalized growth,[53],0.988
same,normalized growth,[54],0.981
same,normalized growth,[55],0.946
same,normalized growth,[56],0.974
same,normalized growth,[57],0.941
same,normalized growth,[58],0.938
same,normalized growth,[59],1
same,normalized growth,[60],0.965
same,normalized growth,[61],0.981
same,normalized growth,[62],0.924
same,normalized growth,[63],0.92
same,normalized growth,[64],0.903
same,normalized growth,[65],0.986
same,normalized growth,[66],0.945
same,normalized growth,[67],0.986
same,normalized growth,[68],0.975
same,normalized growth,[69],0.97
same,normalized growth,[70],0.977
same,normalized growth,[71],0.986
N=C(N)SCc1nc(-c2ccc(Cl)cc2)no1,normalized growth,[1],0.979
same,normalized growth,[2],0.985
same,normalized growth,[3],0.981
same,normalized growth,[4],0.984
same,normalized growth,[5],0.984
same,normalized growth,[6],0.977
same,normalized growth,[7],0.977
same,normalized growth,[8],0.99
same,normalized growth,[9],0.976
same,normalized growth,[10],0.99
same,normalized growth,[11],0.975
same,normalized growth,[12],0.99
same,normalized growth,[13],0.978
same,normalized growth,[14],0.978
same,normalized growth,[15],0.977
same,normalized growth,[16],0.989
same,normalized growth,[17],0.986
same,normalized growth,[18],0.983
same,normalized growth,[19],0.978
same,normalized growth,[20],0.982
same,normalized growth,[21],0.973
same,normalized growth,[22],0.986
same,normalized growth,[23],0.98
same,normalized growth,[24],1.03
same,normalized growth,[25],0.987
same,normalized growth,[26],0.949
same,normalized growth,[27],0.96
same,normalized growth,[28],1.06
same,normalized growth,[29],0.828
same,normalized growth,[30],0.985
same,normalized growth,[31],1.01
same,normalized growth,[32],0.929
same,normalized growth,[33],0.974
same,normalized growth,[34],0.987
same,normalized growth,[35],0.981
same,normalized growth,[36],1.11
same,normalized growth,[37],0.982
same,normalized growth,[38],0.984
same,normalized growth,[39],0.992
same,normalized growth,[40],0.985
same,normalized growth,[41],1.05
same,normalized growth,[42],0.989
same,normalized growth,[43],0.98
same,normalized growth,[44],0.911
same,normalized growth,[45],0.996
same,normalized growth,[46],0.981
same,normalized growth,[47],0.981
same,normalized growth,[48],0.985
same,normalized growth,[49],0.981
same,normalized growth,[50],0.986
same,normalized growth,[51],0.983
same,normalized growth,[52],1.1
same,normalized growth,[53],0.978
same,normalized growth,[54],0.984
same,normalized growth,[55],0.983
same,normalized growth,[56],0.981
same,normalized growth,[57],0.97
same,normalized growth,[58],0.986
same,normalized growth,[59],1.05
same,normalized growth,[60],1.03
same,normalized growth,[61],0.982
same,normalized growth,[62],0.964
same,normalized growth,[63],0.964
same,normalized growth,[64],0.953
same,normalized growth,[65],0.986
same,normalized growth,[66],0.925
same,normalized growth,[67],0.987
same,normalized growth,[68],0.978
same,normalized growth,[69],0.981
same,normalized growth,[70],0.992
same,normalized growth,[71],0.983
